In all, about 52,000 compounds went through this assay and about 1,700 (3.3%) were called active. The entries come from a sample that favours actives as a whole. Unmarked numbers belong to inactive results. Cut-off read from the data, not from the text of the source: active = survival mostly below about 52% (no sharp cut-off); inactive = mostly above about 56%.
System: Wild type
Assay: S. aureus survival, RN4220 and DeltatarO strains – OD600, teichoic acid synthesis inhibitors, primary screen (AID 463173)
Details: S. aureus RN4220 wild type/DeltatarO growth, OD600, 18 h, stronger effect = lower value, screened at 18.75 µg/mL (by protocol)

Point of comparison: `Cc1cc(C)c(-c2n[nH]c3c2C(c2ccccc2F)N(CCO)C3=O)c(O)c1` (stereo not drawn), survival 83%. Against it:
- COc1ccc(-c2nnn(CC(=O)N(CC3CCCO3)C(C(=O)NC3CCCCC3)c3cccs3)n2)cc1 (stereo not drawn) — higher, 103%
- COc1ccc(NC(=O)CCNS(=O)(=O)c2cccc3nonc23)c(OC)c1 — lower, 67%
- CC1CCN(S(=O)(=O)c2ccc3nc(N4CCN(c5ccc(F)cc5)CC4)ccc3c2)CC1 — higher, 92%
- COc1ccc(NC(=O)CSC2=Nc3ccccc3C3=NC(CCC(=O)NCc4ccco4)C(=O)N23)cc1 (stereo not drawn) — lower, 60%
- CC(C)CC(=O)n1nc(-c2ccco2)nc1NCc1ccc(Cl)cc1 — the same, 83%
- O=C(OCc1cc(=O)n2nc(C3CC3)sc2n1)c1ccc(NC(=O)c2ccccc2Cl)cc1 — higher, 99%
- O=C1c2[nH]nc(-c3ccccc3O)c2C(c2ccc(F)cc2)N1CCO (stereo not drawn) — lower, 81%
- CCc1ccc(C2c3c(-c4cc(C)ccc4O)n[nH]c3C(=O)N2Cc2cccnc2)cc1 (stereo not drawn) — lower, 74%
- COc1cc(C2c3c(-c4c(C)cc(C)cc4O)n[nH]c3C(=O)N2Cc2ccco2)cc(OC)c1OC (stereo not drawn) — higher, 98%
- O=C1c2[nH]nc(-c3ccccc3O)c2C(c2ccccc2F)N1Cc1ccncc1 (stereo not drawn) — higher, 93%
- COc1cc(C2c3c(-c4cc(C)ccc4O)n[nH]c3C(=O)N2Cc2ccco2)cc(OC)c1OC (stereo not drawn) — lower, 73%
- CCc1ccc(C2c3c(-c4cc(C)ccc4O)n[nH]c3C(=O)N2CCO)cc1 (stereo not drawn) — lower, 78%
- O=C1c2[nH]nc(-c3ccccc3O)c2C(c2ccccc2F)N1Cc1cccnc1 (stereo not drawn) — higher, 94%
- COc1cc(OC)c(NC(=O)c2c(C)oc3nc(C)nc(N4CCOCC4)c23)cc1Cl — lower, 81%
- COc1ccc2c(c1)c(CC(=O)Nc1cccc(F)c1C)c(C)n2C(=O)c1ccc(Cl)cc1 — higher, 152%
- COc1ccc(-c2nc3scc(CCNS(=O)(=O)c4c(C)noc4C)n3n2)cc1OC — higher, 123%
- CCOc1ccc(-c2cc(-c3nc(-c4cc(OC)c(OC)c(OC)c4)no3)[nH]n2)cc1 — higher, 123%
- Oc1ccc(Cl)cc1C1=Nc2ccccc2N=C(c2cccc(Br)c2)C1 — higher, 137%

For `Cc1ccc(O)c(-c2n[nH]c3c2C(c2ccc(F)cc2)N(Cc2ccco2)C3=O)c1` (stereo not drawn), the survival was 2% (active).
In the case of `Cc1cc(C)c(-c2n[nH]c3c2C(c2ccccc2F)N(Cc2ccco2)C3=O)c(O)c1` (stereo not drawn), the survival is reported as 8% (active).
For `Cc1ccc(O)c(-c2n[nH]c3c2C(c2ccccc2F)N(Cc2ccco2)C3=O)c1` (stereo not drawn), the survival was 11% (active).
For `Cc1ccc(C2c3c(-c4cc(C)ccc4O)n[nH]c3C(=O)N2Cc2ccco2)cc1` (stereo not drawn), the survival was 1% (active).
